Only some compounds are listed: those with a hit (about 5.8% of all), similar ones and a draw of the others.
MCF10A rerep = induces DNA re-replication in MCF 10a normal breast cells | AID 624296 | actives 2.9% (n = 350,000) | MCF 10A DNA re-replication, Hoechst nuclear intensity, 48 h | Potency, µM (doses to about 46.1 µM), without a hit: at the top dose activity, positive = re-replication, usual class: activators; further: % of control where 0% means no effect; nearly all actives have a fitted effect of over 50% in size
KB-V1 cytotox = kills drug-selected multidrug resistant KB-V1 cells | KB-V1 MDR cells viability, CellTiter-Glo, 72 h | Potency, µM (series often up to 46.1 µM), usual class: cytotoxic | actives 3.4% (n = 400,000) | AID 1347076; further: on the % scale 0 is the no-effect control and ±100 the full control effect; nearly all actives have a fitted effect of over 60% in size
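Cytotoxicity toward P-gp-expressing KB-V1 cells was determined as loss of CellTiter-Glo luminescence after 72 h at 37 degrees C. Compounds were tested in quantitative HTS format across a concentration range, with curves fitted to normalized data.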
KB-3-1 tox = KB-3-1 parental cell cytotoxicity; AID 1347075; Potency, µM (doses to about 46.1 µM), usual class: cytotoxic; KB-3-1 viability, CellTiter-Glo ATP luminescence, 72 h; actives 1.4% (n = 400,000); further: on the % scale 0 is the no-effect control and ±100 the full control effect; nearly all actives have a fitted effect of over 60% in size
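KB-3-1 cells, DMEM (no phenol red) + 10% FBS; compound by pin transfer, 72 h, 37 °C. Readout: CellTiter-Glo luminescence after 10 min. Data normalized, curve-fitted.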
PINK1 expr mod = changes PINK1 expression; actives 0.2% (n = 410,000); Potency, µM (top dose mostly 76.6 µM), for the others: at the highest dose activation (PINK1 increase), usual class: activators; PINK1 immunofluorescence, high-content cytometry, 24 h; active means well fitted activation curve with a large enough effect; inconclusive means small, poorly fitted or top-dose-only effect; cell line not stated here; further: % of control where 0% means no effect; nearly all actives have a fitted effect of over 65% in size
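A stable cell line was treated with compounds at 5 concentrations for 24 hours, with CCCP as control. PINK1 levels and mitochondrial localization were measured by immunofluorescence with mitochondrial, cell and nuclear markers after fixation, read by laser-scanning cytometry.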
12-LOX inh = ALOX12 (human) lipoxygenase inhibition. purified 12hLO, xylenol orange hydroperoxide absorbance. Potency, µM (highest dose often 108 µM), for inactives: top-dose activity change, negative = inhibition, most hits filed as inhibitors. P18054. actives 1.1% (n = 580,000); further: on the % scale 0 is the no-effect control and ±100 the full control effect
Target sequence (P18054 whole entry, looked up): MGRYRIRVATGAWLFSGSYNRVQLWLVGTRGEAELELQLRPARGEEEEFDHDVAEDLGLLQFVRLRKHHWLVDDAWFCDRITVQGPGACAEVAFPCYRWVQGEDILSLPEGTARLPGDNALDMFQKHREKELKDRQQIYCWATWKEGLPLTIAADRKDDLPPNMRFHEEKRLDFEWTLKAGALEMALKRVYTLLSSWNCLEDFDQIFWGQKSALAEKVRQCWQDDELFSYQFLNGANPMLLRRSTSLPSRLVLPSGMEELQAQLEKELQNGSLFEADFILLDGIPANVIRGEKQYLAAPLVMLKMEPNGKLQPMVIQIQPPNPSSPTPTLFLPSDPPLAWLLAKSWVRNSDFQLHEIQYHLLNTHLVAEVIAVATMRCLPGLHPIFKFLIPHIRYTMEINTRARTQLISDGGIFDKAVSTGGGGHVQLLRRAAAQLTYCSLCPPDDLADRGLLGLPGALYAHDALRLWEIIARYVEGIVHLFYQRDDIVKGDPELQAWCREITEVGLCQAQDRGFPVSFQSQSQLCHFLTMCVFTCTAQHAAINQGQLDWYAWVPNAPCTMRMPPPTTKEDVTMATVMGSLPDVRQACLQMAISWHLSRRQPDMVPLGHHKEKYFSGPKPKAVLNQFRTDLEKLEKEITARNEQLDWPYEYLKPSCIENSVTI
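Hydroperoxide product was detected by ferrous iron/xylenol orange as the 573 to 405 nm absorbance ratio. Arachidonic acid at 40 uM (final) was turned over for 30 min at room temperature by 150 nM human 12hLO, pH 7.0 Hepes buffer, after 15 min compound preincubation.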
SW480 rerep = inducers of DNA re-replication in SW480 colon cancer cells | SW480 DNA re-replication, Hoechst DNA content imaging, 48 h | Potency, µM (highest dose often 46.1 µM), for the others: at the top dose re-replication activation, actives largely listed as activators | actives 1.8% (n = 340,000) | AID 624297; further: % of control where 0% means no effect; nearly all actives have a fitted effect of over 55% in size
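First, 250 cells per well were seeded. Next, compound or vehicle (23 nL) was pinned in, plates sat 48 hr at 37 C. Finally Hoechst was added for 40 min before fluorescence scanning.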
* hit, by the source's call; i = inactive; ? = inconclusive; / = not tested or not shown; [ ] = dose if it differs, or a comment. Unless noted, the call rests on the fitted dose curve; in most records, active means well fitted curve in the direction sought with a large enough effect; inconclusive means small, poorly fitted or top-dose-only effect, or another doubt; inactive means no such curve, though single readings can be large; an effect the other way counts as inactive or inconclusive. Potency means the concentration at half of the fitted maximal effect.

SMILES	MCF10A rerep	KB-V1 cytotox	KB-3-1 tox	PINK1 expr mod	12-LOX inh	SW480 rerep
COC(=O)c1[nH]c2ccc(F)cc2c1NS(=O)(=O)c1ccc(OC)cc1	7.3µM*	7.3µM*	2.6µM*	6%	-10%	4.6µM*
COc1cccc(OCc2cc(C3Nc4ccccc4C(=O)N3Cc3ccco3)ccc2OC)c1 (configuration not stated)	19%	4.1µM*	i	2%	-26%	1%
O=S(=O)(/N=S1\CC=CCN1S(=O)(=O)c1ccccc1)c1ccccc1 (configuration not stated)	18µM*	i	i	0%	?	?
Cc1cccc(NC(=O)c2cc(C3CC3)nc3ccccc23)c1C	/	/	/	/	3%	/
COc1cc(OC)c(/C=C/c2cc(/C=C/c3c(OC)cc(OC)cc3OC)[n+](C)c3ccccc23)c(OC)c1	/	i	23µM*	40µM*	/	/
CSc1ccccc1C(=O)Nc1ccc(F)cc1F	/	/	/	/	-13%	/
COc1ccc(OC)c(CN2CCN(C(=O)[C@@H](NC(=O)c3cccc(C)c3)C(C)C)CC2)c1	?	9.2µM*	i	0%	-4%	7%
COc1cc(NS(=O)(=O)c2ccc(NC(=S)NC(C)=O)cc2)nc(OC)n1	-1%	?	i	-1%	0%	-18%
CCCCOc1ccc(Br)cc1CSC(=N)N	?	8.2µM*	23µM*	2%	?	?
Cc1nc(C(=O)Nc2ccc(Cl)cc2)sc1C1(C)CC(c2cccc([N+](=O)[O-])c2)=NO1 (configuration not stated)	13%	i	i	0%	6%	5%
Cc1cc(C)c(NC(=O)CC(C)(C)CC(=O)O)c(C)c1	/	/	/	/	-41%	/
CSc1ccccc1NC(=O)Nc1cccc(Cl)c1C	-2%	i	i	1%	5%	-2%
COCC(C)n1c(C)cc(C(=O)Cn2cnc3c2c(=O)n(C)c(=O)n3C)c1C (configuration not stated)	/	/	/	/	-24%	/
N=c1c(C(=O)NC2CCCCC2)cc2c(=O)n3ccccc3nc2n1Cc1ccccc1	2.6µM*	i	i	22%	-14%	9.2µM*
C#CC[N+](C)(C)CCCCCCCCCC	?	i	3.7µM*	5%	-4%	21µM*
COc1ccc(Cl)cc1C(=O)N1CCC2(CC1)N(c1ccccc1)C(=O)CS2(=O)=O	/	/	/	/	20%	/
CCC(=O)N1CCN(c2ccccc2NC(=O)Cc2ccc(Cl)cc2)CC1	-6%	i	i	-4%[38.3 µM]	5%	-7%
Cc1ccc(-c2cc(C(=O)N/N=C/c3ccc(F)cc3)n[nH]2)o1	-4%	i	i	0%	6%	6%
O=C(O)c1cccc(N2C(=O)c3ccc(C(=O)c4cccc([N+](=O)[O-])c4)cc3C2=O)c1	2%	i	i	0%	-13%	-5%
COc1ccccc1NC(=O)O/N=C(\N)c1ccccc1	?	i	i	1%	16%	12µM*
O=C(NCCCO)C1CC(=O)N(c2n[nH]c3cc(Br)ccc23)C1 (configuration not stated)	/	/	/	/	9%	/
Cc1cc2nnc(SCC(=O)NCc3cccs3)n2c2ccccc12	8%	i	i	/	-7%	-7%
COc1ccc(CCNC(=O)c2cc(-c3cc(Cl)cc(Cl)c3)oc2C)cc1	?	i	i	11%[38.3 µM]	-20%	11%
Cc1ccc2c(CSc3nncs3)cc(=O)oc2c1C	/	/	/	/	-2%	/
COc1ccc(OC)c(C(=O)c2oc3cc(NC(=O)C(C)C)ccc3c2C)c1	/	/	/	/	6%	/
SMILES	MCF10A rerep	KB-V1 cytotox	KB-3-1 tox	PINK1 expr mod	12-LOX inh	SW480 rerep
Cc1ccc(C(=O)NC(=S)Nc2ccccc2C(F)(F)F)cc1	7%	i	i	6%	7.9µM*	-4%
Cc1cccc(OC(=O)c2ccccc2I)c1C	/	/	/	/	-38%	/
NC(N)=NCCCS(=O)(=O)Nc1ccc(Nc2c3ccccc3nc3cc([N+](=O)[O-])ccc23)cc1	3%	?	15µM*	10%	?	-1%
Cc1nn(C)c(C)c1N1C(=O)c2cccc3c(N)ccc(c23)C1=O	13%	i	i	1%	-29%	5%
COC(C(=O)Nc1ccc(S(=O)(=O)Nc2cccc3ccccc23)cc1)c1ccccc1 (configuration not stated)	?	18µM*	i	-2%	-14%	/
Cc1ccc(CN2C(=O)NC3(CCCN(C(=O)c4cc5ccccc5[nH]4)C3)C2=O)cc1 (configuration not stated)	/	/	/	/	13µM*	/
Cc1ccc(Cl)c(NC(=O)COC(=O)c2ccccc2C(=O)c2ccc(Cl)c([N+](=O)[O-])c2)c1Cl	2.6µM*	i	?	-2%	-7%	3.7µM*
O=C(NNC(=O)C1CCCCC1)c1cnccn1	-4%	?	i	2%[38.3 µM]	2%	-5%
O=C(COc1ccccc1)NNc1c2ccccc2nc2ccccc12	22%	18µM*	i	-2%	-24%	-1%
O=C(NC1CC1)C(Sc1ccc2ccccc2c1)c1ccc(F)cc1 (configuration not stated)	/	/	/	/	-59%	/
COc1ccc(-c2nc(C3CC3)nc3c2CN(C(=O)c2ccccc2F)CC3)cc1	/	/	/	/	6%[6.33 µM]	/
Cc1ccc(S(=O)(=O)N2CC3(C)CN(S(=O)(=O)c4ccc(C)cc4)CC(C)(C2)C3O)cc1 (configuration not stated)	-3%	?	i	-5%	?	-20%
Cc1cc(C)c2cccc(NC(=O)C(C)N3C(=O)c4ccccc4C3=O)c2n1 (configuration not stated)	/	/	/	/	32%	/
CC(C)(C)c1ccc(/C=C/C(=O)c2ccc(NC3=NCCCS3)cc2)cc1	18µM*	?	?	0%	-24%	?
CC1(C)CC(=O)C(N=Nc2ccc(-c3ccccc3)cc2)=C(O)C1	0.73µM*	i	i	?	-9%	-61%
Cc1nn(C)cc1NC(=O)c1c(Br)cnn1C	/	/	/	/	-13%	/
Nc1cc2ccncc2c2ccccc12	21µM*	?	i	-1%	0%	?
CCN1CCS/C1=C\C=C\C1=[N+](CC)CCS1	?	i	i	14µM*	-5%	-67%
CNC(=O)[C@@H]1C[C@H](Oc2ccccc2)CN1C(=O)c1cc(-c2ccc(C)cc2)n[nH]1	/	/	/	/	14%	/
Cc1nc(NC(=O)/C=C/c2ccccc2)sc1C(=O)Nc1ccc(Cl)cc1	16µM*	i	i	-1%	-4%	?
CC(=O)Nc1ccc(S(=O)(=O)Oc2cccc(N3C(=O)C4CC=CCC4C3=O)c2)cc1 (configuration not stated)	12%	i	i	/	-26%	-3%
COc1ccc2[nH]c(=O)c(CN(C(=O)NC3CCCCC3)C3CCCC3)cc2c1	?	15µM*	i	0%[38.3 µM]	0%	-5%
Cc1sc2nc(C3CC3)nc(SCC(=O)N3CCCc4ccccc43)c2c1C	/	/	/	/	-9%	/
COc1ccc(C(=O)OCc2ccccc2F)cc1S(=O)(=O)N1CCCC1	4%	16µM*	i	1%	-7%	-4%

Source: PubChem BioAssay (National Center for Advancing Translational Sciences (NCATS))
